Our source for the growth values is PubChem BioAssay (NCI).

Each structure is given as a SMILES string. The panel holds about 83,000 compounds, 20% with a hit somewhere; the sample as a whole holds those more often.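 Growth was measured after 48 h exposure to one concentration of compound in 96-well plates. Values under 10 count as active.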 Unmarked numbers belong to inactive results. The source made the active and inactive calls.

This test concerns SR leukemia. The experiment in a line: NCI-60 one-dose screen, 48 h (100 = growth as untreated, 0 = no growth, -100 = all killed). The following applies: 10 µM unless noted. The procedure: Growth inhibition of the SR human tumor cell line is measured as a screen for anti-cancer activity. Cells are grown in 96 well plates and exposed to the test compound for 48 hours. Compounds are tested at a single concentration, which is 10^-5 M for most compounds. The reported endpoint is percent growth (GI% or GIPRCNT), where numbers from 0 - 100% represent growth inhibition, and numbers from -100% - 0 represent cell death. For example, a value of 40 represents 60% growth inhibition. A value of 0 means no net growth occurred over the course of the experiment. A value of -40 indicates 40% of cells at the beginning of the experiment died by the end of the experiment. A value of -100 means all cells are dead at the end of the experiment.
NCI-60 Human Tumor Cell Lines Screen was performed using the standard one-dose NCI protocol, which is described in more detail at https://dtp.cancer.gov/discovery_development/nci-60/default.htm.
Compounds with GIPRCNT values below 10 were considered active. Activity score was based on GIPRCNT using the following formula: […]
Score is 0 for GIPRCNT values of 100 or above, 50 for GIPRCNT values of 0, and 100 for GIPRCNT values of -100.
On to `NC(N)=N/N=C(/c1ccccc1)c1ccc(F)cc1`, for which the growth was -19.4% (active).

Consider `NC(=NCCCOc1ccc(Cl)cc1)Nc1ccc(C(F)(F)F)cc1`, for which the growth is -23.7% (active).

On to `N#Cc1nnn(-c2ccc(S(N)(=O)=O)cc2)c1NC(=O)CCl`, for which the growth is 96.1%.

Regarding `C#CC(F)(F)[C@]1(O)CC[C@H]2[C@@H]3CCC4=CC(=O)CCC4=C3[C@@H](c3ccc(C4CC4)cc3)C[C@@]21C`, the growth was -38.7% (active).

Regarding `COc1ccc(S(=O)(=O)N2CCN(C)CC2)cc1NC(=O)c1[nH]c(C)c2c1CCCCC2=O`, the growth was 58.2%.

`O=C(C(=O)c1ccc2c(c1)OCO2)c1ccc2c(c1)OCO2`: the growth is 106%.

Regarding `O=C1/C(=C/N2N=C(c3ccc4ccccc4c3)CC2c2ccccc2O)SC(=S)N1c1cccnc1` (stereo not given), the growth was 29.2%.

On to `Nc1ccc(S(=O)(=O)O)c2ccc(N=Nc3ccc(N=Nc4ccc(S(=O)(=O)O)cc4)c4ccccc34)c(O)c12`, for which the growth was 99.8%.

As for `C#CCOc1ccc2ncnc(NCc3cccc(NC(=O)CCl)c3)c2c1`, the growth was 15.7% [8.25 µM].

Consider `CCCCN(CCCC)CCCn1c(-c2ccccc2)ccc1-c1ccccc1`, for which the growth was 42.7%.

Take `Clc1ccc2c(NCCCNc3nc(-n4ccnc4)nc4ccccc34)ccnc2c1`: the growth was 58.4%.

With `COC(=O)c1ccc(Cn2cnc3c(N)ncnc32)cc1`, the growth is 104%.

Consider `O=C(CN1C(=O)/C(=C/c2ccc(Cl)cc2)SC1=S)NCCCN1CCOCC1`, for which the growth was 97.8%.

For `CCOC(=O)c1sc2nc(-c3cccc(O)c3)nc(N3CCOCC3)c2c1C`, the growth is 65%.

Turning to `CCOc1ccc(-n2nc(C(=O)Nc3cc(OC)c(OC)c(OC)c3)nc2-c2cc(OC)c(OC)c(OC)c2)cc1`, the growth was 40.7%.

For the molecule `CCOc1ccc(C(C)=O)cc1NC(=O)c1cccc(-c2nnn(CC)n2)c1`, the growth was 10.2%.

Turning to `Cc1ccc2c(C(C[N+](=O)[O-])c3ccco3)c(-c3ccccc3)[nH]c2c1` (stereo not given), the growth was 24%.

With `CC(=O)c1cc2c(N)c(C(=O)Nc3cccc(F)c3C)sc2nc1C`, the growth is 63.9%.

`O=C(O)c1ccc(NC(=O)c2ccc(-c3cccc([N+](=O)[O-])c3)o2)cc1`: the growth is 113%.

`O=S(=O)(Nc1ccc(NS(=O)(=O)c2ccccc2)c(Cl)c1)c1ccccc1`: the growth was 90.9%.

With `O=C(CN(C(=O)Cn1c(=O)n2nnnc2c2ccccc21)c1ccccc1C(F)(F)F)Nc1ccc(C(F)(F)F)cc1`, the growth is 111%.

With `CNC(=O)c1cc(Oc2ccc(NC(=O)Nc3ccc(Cl)c(OC(F)(F)F)c3)c(F)c2)ccn1`, the growth is 30%.

For `O=c1ccccc(-c2ccc(-c3ccco3)cc2)c1O`, the growth was 10%.

With `O=C1c2cc3c(cc2-c2c1c1ccc(Cl)cc1c(=O)n2CCCN1CCOCC1)OCO3`, the growth was 4.71% (active).

Regarding `O=C(COc1cccc(/C=C2\CSc3ccccc3C2=O)c1)Nc1nccs1`, the growth is -47% (active).

Take `c1ccc(-c2cc3n4c(-c5ccccc5)nn(-c5ccccc5)c4cnc-3n2)cc1`: the growth was 113%.

On to `COc1ccc2c(c1)c(-c1nonc1-c1cn(C)c3ccccc13)cn2C`, for which the growth is 30.1%.

For the molecule `O=C1c2ccccc2C(=O)c2c(N=Nc3[nH]c(=S)[nH]c3O)cccc21`, the growth was 24.5%.

`COc1ccc(-n2nc(C)c3c(Nc4ccc(NC(=O)Nc5ccc(Cl)c(C(F)(F)F)c5)cc4)ncnc32)cc1`: the growth was 20.8%.

In the case of `CN(C)CCCNc1c2ccccc2nc2ccccc12`, the growth is 86.9%.

`O=c1cc(/C(=C2/C=CC=N2)c2ccc[nH]2)c2cc(Cl)ccc2o1`: the growth was 23.7%.

For the molecule `COc1ccc(SC2c3ccc(C)cc3Oc3nc(N)c(C#N)c(N)c32)cc1` (stereo not given), the growth was -28% (active).

For the molecule `COc1ccc(C(=O)/C=C/c2cccnc2Nc2cc(OC)c(OC)c(OC)c2)cc1`, the growth is -0.688% (active).

`O=[N+]([O-])c1ccccc1/C=N\NC(=S)N/N=C/c1ccccc1[N+](=O)[O-]`: the growth was 19%.

With `OCc1ccc(N2CCc3cccc(F)c3C2)cc1Cl`, the growth is 87.6% [0.1 µM].

Regarding `COc1cc2c(cc1-c1c(C)noc1C)ncc1nc(C3CCOCC3)n([C@H](C)COC(F)F)c12`, the growth was 28.3%.

Regarding `C#Cc1cccc(NC(=O)c2ccccc2NC(=O)CCl)c1`, the growth was 62.1% [8.25 µM].

For `COc1ccc(C2Nc3c(c(C(C)(C)C)nn3-c3ccccc3)C(=O)CS2)cc1` (stereo not given), the growth is 87%.

For `O=c1c2c3c(sc2nc(N/N=C/c2cn(-c4ccccc4)nc2-c2ccc(Cl)cc2)n1Cc1ccccc1)CCCC3`, the growth is 59.3%.

`COc1ccc2[nH]cc(-c3noc(C(=O)c4cn(C)c5ccc(F)cc45)n3)c2c1`: the growth was 89.7%.
